# Measurements: PubChem BioAssay
# Activity calls are given as the source filed them.
# What was measured:
# [1] = small molecules captured by biotinylated probe aFSTL3 – biochemical, small-molecule microarray, fluorescence 635/667, stem cell growth factor project, primary screen (AID 1064); settings: higher = more signal;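 note: measures binding of the biotinylated anti-FSTL3 antibody to printed compounds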
# [2] = binders from COS7 lysate, DM2A8 probe, primary screen, torsin A project, cell lysate, small-molecule microarray, fluorescence 635/667 (AID 1065); settings: higher = more signal, COS7 lysate expressing mutant human TOR1A
# [3] = small molecules captured by biotinylated probe aFGF2 – biochemical, small-molecule microarray, fluorescence 635/667, stem cell growth factor project, primary screen (AID 1067); settings: higher = more signal;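 note: measures binding of biotinylated aFGF2 protein to printed compounds on slides; z-score merges feature fluorescence and signal-to-noise across triplicate slides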
# [4] = small molecules captured by biotinylated probe aFGF10 – biochemical, small-molecule microarray, fluorescence 635/667, stem cell growth factor project, primary screen (AID 1071); settings: higher = more signal;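 note: score merges 667 nm spot intensity and signal to noise from triplicate slides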
# [5] = target: Neurogenic locus notch homolog protein 2 (Homo sapiens) (UniProt Q04721); assay: small molecules binding Notch2 protein – biochemical, small-molecule microarray, 635 nm fluorescence, stem cell growth factors, primary screen (AID 1073); settings: higher = more signal
# Neurogenic locus notch homolog protein 2 (Homo sapiens), sequence (Q04721 whole entry, looked up, canonical isoform): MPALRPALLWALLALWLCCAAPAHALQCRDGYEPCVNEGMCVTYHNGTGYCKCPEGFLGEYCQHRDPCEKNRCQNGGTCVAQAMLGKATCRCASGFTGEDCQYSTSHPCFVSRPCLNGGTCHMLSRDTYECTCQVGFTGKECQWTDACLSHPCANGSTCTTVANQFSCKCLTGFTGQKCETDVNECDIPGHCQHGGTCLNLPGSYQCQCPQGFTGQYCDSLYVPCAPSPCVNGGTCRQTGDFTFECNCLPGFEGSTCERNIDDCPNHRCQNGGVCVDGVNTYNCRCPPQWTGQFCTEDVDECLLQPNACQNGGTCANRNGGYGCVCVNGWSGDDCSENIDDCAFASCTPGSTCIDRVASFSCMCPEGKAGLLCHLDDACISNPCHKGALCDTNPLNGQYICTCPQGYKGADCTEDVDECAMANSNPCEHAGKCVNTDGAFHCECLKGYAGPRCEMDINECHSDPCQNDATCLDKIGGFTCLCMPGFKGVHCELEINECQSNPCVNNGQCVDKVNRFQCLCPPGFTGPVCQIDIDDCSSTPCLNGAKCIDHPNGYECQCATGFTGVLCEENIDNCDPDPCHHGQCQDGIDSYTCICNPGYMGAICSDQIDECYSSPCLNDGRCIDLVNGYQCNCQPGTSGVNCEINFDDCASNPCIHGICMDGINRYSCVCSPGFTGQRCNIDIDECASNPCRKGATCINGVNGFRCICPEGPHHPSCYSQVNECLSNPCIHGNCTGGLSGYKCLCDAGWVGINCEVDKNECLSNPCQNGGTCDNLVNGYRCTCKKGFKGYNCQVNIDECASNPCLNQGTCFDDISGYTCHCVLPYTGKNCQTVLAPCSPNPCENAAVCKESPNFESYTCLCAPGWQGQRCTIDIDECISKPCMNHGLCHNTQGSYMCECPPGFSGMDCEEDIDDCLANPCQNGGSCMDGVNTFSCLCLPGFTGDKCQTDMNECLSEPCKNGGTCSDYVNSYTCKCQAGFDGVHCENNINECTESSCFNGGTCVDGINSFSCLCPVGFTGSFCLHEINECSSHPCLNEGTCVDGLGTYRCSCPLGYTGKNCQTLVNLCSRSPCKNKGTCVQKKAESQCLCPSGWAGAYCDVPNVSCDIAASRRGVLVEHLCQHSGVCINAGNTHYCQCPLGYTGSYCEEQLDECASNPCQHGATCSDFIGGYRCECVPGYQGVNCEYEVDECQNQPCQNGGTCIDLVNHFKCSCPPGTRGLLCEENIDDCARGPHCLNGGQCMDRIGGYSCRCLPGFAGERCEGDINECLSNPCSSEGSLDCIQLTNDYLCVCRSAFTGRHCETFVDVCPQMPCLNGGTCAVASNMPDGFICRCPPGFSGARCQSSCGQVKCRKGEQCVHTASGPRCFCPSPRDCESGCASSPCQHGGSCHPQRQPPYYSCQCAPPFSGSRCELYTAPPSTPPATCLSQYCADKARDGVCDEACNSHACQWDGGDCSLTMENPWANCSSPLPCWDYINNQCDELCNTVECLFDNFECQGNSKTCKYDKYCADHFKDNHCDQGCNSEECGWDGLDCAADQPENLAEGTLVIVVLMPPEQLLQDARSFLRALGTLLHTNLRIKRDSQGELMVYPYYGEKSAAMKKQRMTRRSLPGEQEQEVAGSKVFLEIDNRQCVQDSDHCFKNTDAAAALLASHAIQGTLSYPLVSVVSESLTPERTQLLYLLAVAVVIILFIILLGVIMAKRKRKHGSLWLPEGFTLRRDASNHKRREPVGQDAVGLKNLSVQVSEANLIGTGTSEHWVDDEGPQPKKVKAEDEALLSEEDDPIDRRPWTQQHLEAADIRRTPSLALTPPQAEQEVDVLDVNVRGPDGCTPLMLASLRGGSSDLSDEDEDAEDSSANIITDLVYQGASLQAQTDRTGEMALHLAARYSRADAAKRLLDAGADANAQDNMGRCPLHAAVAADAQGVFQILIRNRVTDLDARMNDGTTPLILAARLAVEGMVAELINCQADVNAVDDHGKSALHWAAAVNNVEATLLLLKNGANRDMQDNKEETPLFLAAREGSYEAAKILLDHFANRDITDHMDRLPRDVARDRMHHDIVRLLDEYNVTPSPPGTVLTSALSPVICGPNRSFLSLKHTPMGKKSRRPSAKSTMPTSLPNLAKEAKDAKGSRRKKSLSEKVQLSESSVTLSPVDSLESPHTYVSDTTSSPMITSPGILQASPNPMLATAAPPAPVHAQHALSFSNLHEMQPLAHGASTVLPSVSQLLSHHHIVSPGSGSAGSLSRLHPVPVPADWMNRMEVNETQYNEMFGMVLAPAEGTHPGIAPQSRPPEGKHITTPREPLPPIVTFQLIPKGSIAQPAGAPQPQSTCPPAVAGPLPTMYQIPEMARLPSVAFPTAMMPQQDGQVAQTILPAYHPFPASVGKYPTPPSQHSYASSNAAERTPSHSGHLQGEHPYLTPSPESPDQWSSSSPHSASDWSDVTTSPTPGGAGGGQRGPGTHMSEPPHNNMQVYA
# [6] = target: Pro-neuregulin-1, membrane-bound isoform (Homo sapiens) (UniProt Q02297); assay: small molecules binding neuregulin-1 protein – biochemical, small-molecule microarray, fluorescence 635/667, psychiatric disease protein project, primary screen (AID 1075); settings: NRG1 binding, 635 nm fluorescence, higher = more signal;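 note: score combines 667 nm spot fluorescence with signal to noise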
# Pro-neuregulin-1, membrane-bound isoform (Homo sapiens), sequence (Q02297 whole entry, looked up, the tested form may be a part, canonical isoform): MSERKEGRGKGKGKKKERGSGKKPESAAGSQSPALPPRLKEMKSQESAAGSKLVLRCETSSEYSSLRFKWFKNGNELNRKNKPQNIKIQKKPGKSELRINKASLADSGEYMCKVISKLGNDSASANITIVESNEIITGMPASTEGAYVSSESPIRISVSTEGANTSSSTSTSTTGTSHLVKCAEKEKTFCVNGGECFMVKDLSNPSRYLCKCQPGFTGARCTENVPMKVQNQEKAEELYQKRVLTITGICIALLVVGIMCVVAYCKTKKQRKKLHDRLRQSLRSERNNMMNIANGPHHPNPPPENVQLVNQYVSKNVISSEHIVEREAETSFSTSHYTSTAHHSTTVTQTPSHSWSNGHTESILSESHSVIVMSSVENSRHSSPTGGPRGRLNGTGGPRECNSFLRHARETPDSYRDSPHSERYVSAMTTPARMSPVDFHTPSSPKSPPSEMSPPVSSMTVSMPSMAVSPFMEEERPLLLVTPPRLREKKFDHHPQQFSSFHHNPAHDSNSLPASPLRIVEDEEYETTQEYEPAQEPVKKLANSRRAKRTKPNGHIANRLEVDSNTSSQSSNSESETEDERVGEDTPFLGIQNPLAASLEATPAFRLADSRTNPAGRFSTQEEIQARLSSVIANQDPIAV
# [7] = system: Neuregulin-1 EGF-like domain; assay: small molecules binding NRG1 EGF domain – biochemical, small-molecule microarray, 635 nm fluorescence, primary screen (AID 1081); settings: higher = more signal;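 note: binding of the protein to compounds printed on small-molecule microarray slides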
# [8] = FRG1 expression reporter modulators in myotubes – cell-based, C2C12 myotubes, firefly/Renilla luciferase, luminescence, FRG1 inhibition for FSHD, primary screen (AID 1084); settings: FRG1 promoter luciferase, higher = more signal, called active from +8 up or from −8 down
# [9] = small molecules captured by biotinylated probe aFST – biochemical, small-molecule microarray, fluorescence 635/667, stem cell growth factor project, primary screen (AID 1086); settings: higher = more signal;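 note: score merges 667 nm fluorescence with signal-to-noise of each printed compound spot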
# [10] = binders of probe aHhip on microarray, primary screen, stem cell growth factor project, biochemical, small-molecule microarray, fluorescence 635/667 (AID 1087); settings: higher = more signal;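 note: score merges spot fluorescence at 667nm with spot signal to noise ratio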
SMILES,composite z-score [1],composite z-score [2],composite z-score [3],composite z-score [4],composite z-score [5],composite z-score [6],composite z-score [7],z-score [8],composite z-score [9],composite z-score [10]
CC(C)C[C@@H]1NC(=O)[C@H]2C[C@@H](C(=O)NCCCCCCN(C)C)[C@@H](c3cccc(OCCO)c3)N2C1=O,0.293,1.55,-0.0173,0.789,0.873,0.528,0.781,3.77 (inactive),0.256,-0.156
CC(=O)OC[C@H]1O[C@H](CC=NOC[C@@H](C)[C@H](OCc2ccccc2)C(C)C)C=C[C@@H]1OC(C)=O,-0.0055,-0.141,-0.087,0.0055,-0.0224,-0.254,-0.712,0.183 (inactive),-0.341,-0.0645
O=C1O[C@@H](c2ccccc2)[C@@H](c2ccccc2)N2[C@@H](c3ccccc3OCCO)[C@]3(C(=O)Nc4ccc(C#CCCO)cc43)[C@@H](C(=O)O)[C@H]12,-1.32,0.638,-0.189,0.798,0.438,1.84,1.36,-1.28 (inactive),-0.423,-0.945
COc1ccc([Si](C)(C)[C@@H]2[C@@H](CCO)O[C@]3(C(=O)N(Cc4ccc(NC(C)=O)cc4)c4ccccc43)[C@H]2C)cc1,-0.189,1.05,-0.0049,1.18,1.47,1.66,1.24,-4.04 (inactive),0.17,0.0373
CC(C)NC(=O)[C@@]1(c2ccc([N+](=O)[O-])cc2)CC(=O)N(CC23CC4CC(CC(C4)C2)C3)[C@@H]1c1ccc(CO)cc1I,0.765,0.0289,0.11,0.252,0.931,0.607,0.964,-3.71 (inactive),0.481,-0.0645
CC(=O)OC[C@H]1O[C@H](CCON=C(C)CCC(=O)OC[C@H]2O[C@H](C#Cc3ccccc3)C=C[C@@H]2Oc2ccc(C)cc2)C=C[C@@H]1OC(C)=O,-0.41,0.703,-0.12,0.479,-0.126,0.0383,0.359,0.718 (inactive),0.265,-0.132
C[C@H](c1ccccc1)N1C(=O)[C@H]2[C@H]3[C@H](O)[C@H](O)CC(=O)[C@@H]3CC[C@H]2C1=O,-0.019,0.242,-0.0675,0.341,0.433,-0.117,0.263,-0.243 (inactive),0.0924,0.0274
CC(CCN1CCc2nc(-c3ccccc3)c(-c3ccccc3)cc2C1)=NOC[C@@H](C)[C@H](OCc1ccccc1)C(C)C,-0.0574,-1.01,-0.172,-0.756,-1.63,0.0189,-0.0462,0.764 (inactive),-0.32,-0.206
CCOC(=O)CCN1C(=O)[C@H]2[C@H]3[C@H](O)[C@H](O)CC(=O)[C@H]3CC[C@H]2C1=O,-0.554,0.418,-0.128,0.389,0.709,0.217,0.518,0.639 (inactive),0.372,-0.132
COC(=O)CC=C[C@H](C)[C@H](CO)NS(=O)(=O)c1ccc(C)cc1,-0.634,0.0049,-0.163,0.476,0.24,-0.0696,0.629,-0.599 (inactive),0.12,-0.132
COC(=O)[C@@]1(Cc2ccc(F)cc2)[C@@H]2C(=CC(=O)[C@H]2CC(=O)C(=O)N(C)C)CN1C(=O)c1ccccc1,0.581,-0.293,0.293,0.663,1.71,1.49,1.36,-0.524 (inactive),1.45,2.1
CCCNC(=O)OC[C@H]1O[C@H](CCON=CC[C@@H]2C=C[C@H](OC(C)=O)[C@@H](COC(C)=O)O2)C=C[C@@H]1Oc1ccc(OC)cc1,-0.458,0.453,-0.112,0.423,0.605,-0.367,0.576,0.335 (inactive),0.014,-0.134
CCOC(=O)CCN1C(=O)[C@H]2[C@H]3[C@H](O)C=CC(=O)[C@@H]3CC[C@H]2C1=O,-0.619,0.153,-0.108,0.408,0.25,0.262,-0.0122,-0.451 (inactive),-0.0371,-0.374
COCC(=C=CC[C@@H](O)c1ccccc1OCCO)CCO,-0.181,0.44,0.0201,0.492,0.375,0.19,1.27,0.0373 (inactive),0.175,-0.0618
CC(=O)O[C@H]1C2=C(C(=O)[C@@H]3O[C@@H]31)[C@H]1C(C)O[C@@H]2[C@@]23C(=O)[C@@H]4O[C@@H]4[C@@H](O)C2=CO[C@H](C)[C@@H]13 (stereo not given in full),-0.295,0.16,-0.0314,0.226,0.166,-0.274,0.377,-1.07 (inactive),-0.0354,-0.0645
CCCCCN1CC=CC23O[C@@H]4C=CCOC(=O)[C@@H]4[C@H]2C(=O)N(CCCCCCO)[C@@H]3C1=O (stereo not given in full),0.729,-0.859,-0.133,-0.237,-1.14,2.35,0.975,0.428 (inactive),-0.823,-0.429
CCOC(=O)[C@H](Cc1ccccc1)NC(=O)CCC1CC(OC(=O)NCCc2ccc(F)cc2)CC2(CCCC(COC(=O)NCC(c3ccccc3)c3ccccc3)O2)O1 (stereo not given in full),-0.183,0.0877,-0.0785,0.627,0.823,0.852,0.919,2.14 (inactive),0.486,0.0053
CCOC(=O)C[C@H]1[C@H](OC(=O)c2cc3ccccc3oc2=O)[C@@H](NC(=O)c2ccc3ccccc3n2)c2cc(OCCCO)ccc2N1C(=O)c1ccccc1,-0.189,0.459,-0.0455,0.706,0.302,0.0269,0.736,0.331 (inactive),0.353,-0.383
CN1C(=O)C2C=CC(C(O)c3ccc(Br)cc3)N(N(c3ccccc3)c3ccccc3)C2C1=O (stereo not given),0.519,-0.225,0.301,0.125,1.09,0.181,0.985,0.162 (inactive),0.576,-0.0618
COc1cccc([C@H]2Oc3ccc(OC)cc3C(=NOC(C)CN3CCCc4nc(C)c(C)cc43)[C@@H]2O)c1 (stereo not given in full),-0.437,0.15,-0.0316,0.32,0.687,0.146,0.541,2.49 (inactive),-0.055,0.154
COc1ccc(O[C@H]2C=C[C@@H](c3ccccc3)O[C@@H]2COC(=O)N2CCCCC2)cc1,-0.0055,0.38,-0.0493,-0.479,-0.701,-0.578,-0.77,-0.216 (inactive),-0.0007,-0.171
O=C1NC(=O)C2C1C=CC(C(O)Cc1ccccc1)N2Nc1ccccn1 (stereo not given),-0.368,0.0052,-0.0154,0.477,1.14,1.79,0.934,-0.518 (inactive),0.494,-0.0618
C=CC[C@]1(C(=O)NCc2ccccc2)N=C(c2ccc(OCCCO)cc2)O[C@H]1c1ccccc1,0.674,1.1,-0.0131,-0.439,0.007,1.51,1.26,-0.97 (inactive),0.991,-0.0645
CCN(CC)c1ccc(N2CC=CC34O[C@@H]5/C=C\CCC(C)OC(=O)C5[C@H]3C(=O)N(CCCO)[C@@H]4C2=O)cc1 (stereo not given in full),0.678,0.215,-0.0766,0.408,-0.659,0.63,1.58,0.957 (inactive),-0.444,-0.0237
CC(C)(C)N1C(=O)[C@H]2[C@H]3[C@H](O)[C@H](O)CC(=NOCc4ccccc4)[C@@H]3CC[C@H]2C1=O,-0.0757,0.581,-0.0963,0.805,1.49,0.583,1.13,-1.4 (inactive),0.503,-0.15
COCCCNC(=O)[C@]1(CCC(=O)OC(C)(C)C)N=C(c2ccc(OCCCO)cc2)O[C@@H]1c1ccccc1N=[N+]=[N-],0.0081,1.27,0.15,0.891,1.33,1.62,1.36,3.15 (inactive),1.51,0.107
